Residue numbers refer to the chain shown, from its start. Over roughly 24,000 sequences, “enrichment r” has its median near 0.99; the highest 2% begin near 3.7. The full list was thinned out, with the highest values kept by preference.
T1: UNK ZnF1-3 (human, UniProt Q9C0B0 31-174)
T1 sequence: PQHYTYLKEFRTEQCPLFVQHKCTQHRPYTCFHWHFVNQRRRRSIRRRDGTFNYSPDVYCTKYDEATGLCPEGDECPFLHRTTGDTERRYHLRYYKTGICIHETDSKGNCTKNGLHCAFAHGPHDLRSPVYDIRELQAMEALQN

B1: chr1:163117127:163117128:-_ENSG00000143248_ENST00000313961|hu_mus|hu_hu_hu_mus_False|1_18 (ssRNA)
RNA: GGGAGUUCUACAGUCCGACGAUCUGCUACAAAGGAUGUAACUCAACUCACAGGGCAACUUUUGGAAGCCUGACCAGAUGACUACUUGAUUAGCUCCUUAUAAAAUUCAGAGCGCACAAAGCGAGGCAGAGAAUCCUUUUCCAUCAACAGAGGAUUGAGCAUCA
B2: chr16:45382771:45382772:-_ENSMUSG00000022661_ENSMUST00000163230|mus_mus|mus_mus_mus_hu_True|18_88 (ssRNA)
RNA: GGGAGUUCUACAGUCCGACGAUCCUGGGUCAUGUUAUAAGACAAAUGGAUAGGGAGGGCAUGCUUCUCAAAAAAUGUGAGCUAUUGUCUAAGACUAACAAUAUUUAUCUAGCUAUAUAAAAAUAAGAAAUGAAUAAGUUAAGACAACAGAGGAUUGAGCAUCA
B3: chr18:56819859:56819860:+_ENSG00000166562_ENST00000588875|hu_mus|hu_hu_hu_mus_True|38_38 (ssRNA)
RNA: GGGAGUUCUACAGUCCGACGAUCAACCUUGAUUACUCUGUGAACUAUCGGAAUGUCUCUUCCUUCAACCUUAAAAACAACUAUUUCACCAGCUCUGAUUGGGUCUUCCCGGAAAUUCGUGAGGAACAGCAGAUCUCCUCUGUGCAACAGAGGAUUGAGCAUCA
B4: 78791426_78796734_1209_CDS_ENSMUSG00000033088_ENSMUST00000109689|mouse|control|control (ssRNA)
RNA: GGGAGUUCUACAGUCCGACGAUCACUGCCAGAAUUCUCCUUCCUCUGGCCUGCUGUGUCUCCUCGGGCUGGGGACCUGGUGGCCUUUCGAGCACUGUCAGCUCUCAGUCCCUCCUGAGGCCUCCUUGGGAUCAUCUCUGUGAGCAACAGAGGAUUGAGCAUCA
B5: chr7:141450121:141450122:+_ENSG00000106028_ENST00000265304|hu_mus|hu_hu_hu_mus_True|28_98 (ssRNA)
RNA: GGGAGUUCUACAGUCCGACGAUCUCAUCCGUUCUAUUCCUUCUCUUUUGUCUGGUCACUCAGAAAUAUAAUGUUAUCAGCUAUGAUUGUUGUUGCUUGCCGCCUCACAUUAUUUUUAUCCAUGUACUCGCCAUAGUCCACUUUCAACAGAGGAUUGAGCAUCA
B6: 180848183_180848303_6210_CDS_ENSMUSG00000026494_ENSMUST00000161017|mouse|control|control (ssRNA)
RNA: GGGAGUUCUACAGUCCGACGAUCAUUGGACCUUUUCUUUUGGUUUUUGAGGCUCCUGCAUCUCCCUCCCACGGAGCUGCUGUUCUCGCUCAUGGAGUCCUGGGCUGAGGAUGCACUGCCGGUGGCCUCGCUGUCUCUCAUCAUCAACAGAGGAUUGAGCAUCA
B7: chr3:139078181:139078182:-_ENSG00000184432_ENST00000507777|hu_mus|FALSE|FALSE (ssRNA)
RNA: GGGAGUUCUACAGUCCGACGAUCCUGACUGGGUAAGUAAGUUCGGGCCAGGAAGGCAGCUUCUGGGAGUCUUCCUGUUCUGAUCAAGAGCUCUAGGCAAGCAUCAAGCUUGCCCUGUAAAAAAUAGCUCAUGAAUGCCACGUUCAACAGAGGAUUGAGCAUCA
B8: chr1:151039735:151039736:+_ENSG00000213190_ENST00000368921|hu_mus|FALSE|FALSE (ssRNA)
RNA: GGGAGUUCUACAGUCCGACGAUCCCCAGGCCUUCCAGCUCCGACAGAUCCAGUUCUGGGAUGGGCAUCCUCCAGAAAAGAAAGGAGCUGUACUGGCUACUUACAGGGUCCCUCAUGAUCCCCUGUUAGCAAUGAAUGACUAGGCAACAGAGGAUUGAGCAUCA
B9: chr16:45382771:45382772:-_ENSMUSG00000022661_ENSMUST00000163230|mus_mus|mus_mus_mus_hu_True|18_68 (ssRNA)
RNA: B2 RNA with U50C, C68G, A69U, A73G
B10: chr8:35894604:35894605:-_ENSMUSG00000031529_ENSMUST00000033929|mus_hu|FALSE|FALSE (ssRNA)
RNA: GGGAGUUCUACAGUCCGACGAUCCUAUAGCAAUGCUUUAUAGAAGACAAACAGCUUAUUUCUAGGCUGUCAGGGACUUCUAGAAUAUUGAUGUUGUUAUUAGAAACAAUCCUCUGUAAUCCAGUCCCAGGUUGAAAUCUGAUCCAACAGAGGAUUGAGCAUCA
B11: chr16:45382771:45382772:-_ENSMUSG00000022661_ENSMUST00000163230|mus_mus|mus_mus_mus_hu_True|38_68 (ssRNA)
RNA: GGGAGUUCUACAGUCCGACGAUCCUGGGUCAUGUUAUAAGACAAAUGGACAGGGAGGGCAUGCUUCUGUAAAGAUGUGAGCUAUUGUCUAAGACUAACAAUAUUGCUCUAGCUAUAAAAAUAAGUUAAAUGAAUAAGUUAAGACAACAGAGGAUUGAGCAUCA
B12: chr7:19156472:19156473:-_ENSG00000122691_ENST00000242261|hu_mus|FALSE|FALSE (ssRNA)
RNA: GGGAGUUCUACAGUCCGACGAUCGCUGCAGCUUGCCAUCUUGGAGUCCAGCUCGUCGCUCUGCAGGACCUGGUACAGGAAGUCGAUGUACCUGGCCGCCAGUUUGAGGGUCUGAAUCUUGCUCAGCUUGUCCGAGGGCAGCGUCAACAGAGGAUUGAGCAUCA
B13: chr12:39756943:39756944:-_ENSG00000139116_ENST00000544797|hu_mus|hu_hu_hu_mus_False|28_58 (ssRNA)
RNA: GGGAGUUCUACAGUCCGACGAUCGGUUUGGCUGUUACCCCCAAGGGAAUCCUGCAAGAGUCUUGUCAGCUUAGAGUCUCUAUAGGGGACAUGGGUGGCUCUCUUGCUCUUGUCUCCCAAGGCGCUGAUUACAUUCCCAAGAGCCAACAGAGGAUUGAGCAUCA
B14: chr8:95500983:95500984:-_ENSG00000164944_ENST00000437199|hu_hu|hu_hu_hu_mus_True|8_88 (ssRNA)
RNA: GGGAGUUCUACAGUCCGACGAUCAGAACACAUCUAUCGAGUAAAGGGAGCGUACAUACGGCCUCUACCACUGCCUCCACUAACAAACUUUCCUCUCGAGCCUCCACUGCCGCUAUUUGUACUAGCCCCAGGAAGGUCCAGGCCCAACAGAGGAUUGAGCAUCA

The binders below were run against T1, UNK ZnF1-3 (assay: nsRBNS (natural sequence RNA bind-n-seq); RBNS binding buffer (assumed for nsRBNS): 25 mM Tris pH 7.5, 150 mM KCl, 3 mM MgCl2, 0.01% Triton X-100, 500 ug/ml BSA, 20 U/ml SUPERase-In, 4 C; UNK is unkempt and MSI1 is Musashi-1; names of the RNAs are library labels; protein concentration not given here; high values mean tight binding).

Binder	binding signal
B1	1.28 enrichment R
B2	4.85 enrichment R
B3	0.808 enrichment R
B4	0.647 enrichment R
B5	0.444 enrichment R
B6	0.445 enrichment R
B7	0.848 enrichment R
B8	1.11 enrichment R
B9	5.64 enrichment R
B10	0.4 enrichment R
B11	9.94 enrichment R
B12	0.84 enrichment R
B13	0.774 enrichment R
B14	1.68 enrichment R
